# Columns and labels:
# Assay in all cases: DAPPL (digital affinity profiling via proximity ligation, sequencing); 10 mM Tris-HCl pH 7.5, 50 mM NaCl, 1 mM DTT, 4% glycerol, room temperature, 30 min; GST-TFs on glutathione beads, 16-mer random dsDNA library, 0.1% formaldehyde crosslink after washing; high values mean tight binding
# FLI1 = target: T1, FLI1 (Homo sapiens, UniProt Q01543 1-452); settings: protein: recombinant; tags: N-terminal GST; dsDNA, one strand shown
# T1 sequence: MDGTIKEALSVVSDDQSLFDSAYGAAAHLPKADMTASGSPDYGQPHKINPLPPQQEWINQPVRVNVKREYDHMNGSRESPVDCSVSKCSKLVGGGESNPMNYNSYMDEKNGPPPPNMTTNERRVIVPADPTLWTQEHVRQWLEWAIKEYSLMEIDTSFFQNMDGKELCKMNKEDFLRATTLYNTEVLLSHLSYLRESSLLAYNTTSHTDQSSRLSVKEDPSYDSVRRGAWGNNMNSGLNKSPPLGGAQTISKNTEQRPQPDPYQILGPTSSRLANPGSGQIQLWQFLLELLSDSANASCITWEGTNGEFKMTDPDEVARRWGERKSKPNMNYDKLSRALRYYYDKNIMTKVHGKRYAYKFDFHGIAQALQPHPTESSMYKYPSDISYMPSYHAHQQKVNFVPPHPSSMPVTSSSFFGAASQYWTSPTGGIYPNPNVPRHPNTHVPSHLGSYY
# Method in brief: (§1)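 Beads coated with glutathione captured GST-fused human transcription factors that had been expressed in yeast, and the factors were then given DNA barcodes and pooled with a tag-only sample. The pools were incubated with 200 nmole of a random double-stranded 16-mer DNA library in Tris/NaCl/DTT/glycerol buffer for 30 min at room temperature, washed, crosslinked with 0.1% formaldehyde and proximity-ligated with BsaI/T4 ligase at 37 °C for 1 h. PCR amplification and Illumina NextSeq500 sequencing came last. Binding signal is each hexamer's read frequency for a factor divided by its frequency for the tag-only sample.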
# ELK1 = target: T2, ELK1 (Homo sapiens, UniProt P19419 1-428); settings: protein: recombinant; tags: N-terminal GST; dsDNA, one strand shown
# T2 sequence: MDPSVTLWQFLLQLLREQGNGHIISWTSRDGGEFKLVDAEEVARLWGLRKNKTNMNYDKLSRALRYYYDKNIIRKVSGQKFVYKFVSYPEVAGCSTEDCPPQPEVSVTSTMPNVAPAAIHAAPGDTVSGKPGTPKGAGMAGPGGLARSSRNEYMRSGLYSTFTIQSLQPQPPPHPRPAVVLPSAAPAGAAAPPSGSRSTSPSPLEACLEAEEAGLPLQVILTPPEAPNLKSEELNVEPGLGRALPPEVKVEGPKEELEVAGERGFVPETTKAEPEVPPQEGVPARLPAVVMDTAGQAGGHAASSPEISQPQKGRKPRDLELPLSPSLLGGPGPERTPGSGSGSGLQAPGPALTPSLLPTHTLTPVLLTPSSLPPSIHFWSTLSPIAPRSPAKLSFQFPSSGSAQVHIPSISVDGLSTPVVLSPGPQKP
# Method in brief: as §1
# GABPA = target: T3, GABPA (Homo sapiens, UniProt Q06546 1-454); settings: protein: recombinant; tags: N-terminal GST; dsDNA, one strand shown
# T3 sequence: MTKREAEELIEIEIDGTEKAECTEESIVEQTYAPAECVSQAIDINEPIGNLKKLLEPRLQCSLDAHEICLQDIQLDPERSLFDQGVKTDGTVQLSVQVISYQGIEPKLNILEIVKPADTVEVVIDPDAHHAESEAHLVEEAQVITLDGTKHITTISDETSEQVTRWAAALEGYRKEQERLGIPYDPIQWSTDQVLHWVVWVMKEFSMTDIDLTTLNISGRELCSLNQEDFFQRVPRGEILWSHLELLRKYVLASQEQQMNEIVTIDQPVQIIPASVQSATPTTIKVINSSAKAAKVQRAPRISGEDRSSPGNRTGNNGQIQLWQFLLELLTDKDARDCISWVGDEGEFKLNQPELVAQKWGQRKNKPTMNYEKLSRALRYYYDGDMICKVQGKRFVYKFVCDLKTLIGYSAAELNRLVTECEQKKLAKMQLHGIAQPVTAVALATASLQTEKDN
# Method in brief: as §1
# ERG = target: T4, ERG (Homo sapiens, UniProt P11308 1-479); settings: protein: recombinant; tags: N-terminal GST; dsDNA, one strand shown
# T4 sequence: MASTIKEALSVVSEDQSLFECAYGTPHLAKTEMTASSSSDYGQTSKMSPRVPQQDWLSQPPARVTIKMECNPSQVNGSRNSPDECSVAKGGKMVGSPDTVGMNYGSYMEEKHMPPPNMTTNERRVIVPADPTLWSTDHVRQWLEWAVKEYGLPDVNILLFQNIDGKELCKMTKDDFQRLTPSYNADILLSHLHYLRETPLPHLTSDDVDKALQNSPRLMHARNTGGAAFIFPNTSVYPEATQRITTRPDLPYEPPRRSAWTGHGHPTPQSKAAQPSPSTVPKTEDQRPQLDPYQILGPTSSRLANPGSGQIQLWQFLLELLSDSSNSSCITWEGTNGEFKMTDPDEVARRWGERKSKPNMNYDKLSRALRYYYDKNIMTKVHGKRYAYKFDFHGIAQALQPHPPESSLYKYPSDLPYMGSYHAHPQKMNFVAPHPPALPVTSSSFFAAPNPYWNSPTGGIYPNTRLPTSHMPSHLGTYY
# Method in brief: as §1
# ELF1 = ELF1 (Homo sapiens, UniProt P32519 1-619); settings: protein: recombinant; tags: N-terminal GST; dsDNA, one strand shown
# ELF1, sequence (P32519 whole entry): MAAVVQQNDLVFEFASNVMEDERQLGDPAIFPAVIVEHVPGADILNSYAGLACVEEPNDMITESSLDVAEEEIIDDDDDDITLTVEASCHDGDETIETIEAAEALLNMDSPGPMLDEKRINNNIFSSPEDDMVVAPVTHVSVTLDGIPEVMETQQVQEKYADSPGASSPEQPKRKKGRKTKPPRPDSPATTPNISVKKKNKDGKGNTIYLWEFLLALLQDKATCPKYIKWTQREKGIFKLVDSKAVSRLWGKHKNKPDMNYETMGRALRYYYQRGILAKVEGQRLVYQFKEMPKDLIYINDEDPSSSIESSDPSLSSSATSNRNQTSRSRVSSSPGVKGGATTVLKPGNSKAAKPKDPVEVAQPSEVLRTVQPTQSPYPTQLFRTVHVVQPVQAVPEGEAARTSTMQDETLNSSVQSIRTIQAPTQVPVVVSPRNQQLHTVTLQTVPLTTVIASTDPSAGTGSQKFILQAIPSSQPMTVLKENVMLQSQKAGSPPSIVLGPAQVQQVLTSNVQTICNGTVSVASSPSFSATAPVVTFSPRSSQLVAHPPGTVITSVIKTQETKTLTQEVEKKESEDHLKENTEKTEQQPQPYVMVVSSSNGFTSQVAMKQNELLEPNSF
# Method in brief: as §1
# EHF = target: T5, EHF (Homo sapiens, UniProt Q9NZC4 1-300); settings: protein: recombinant; tags: N-terminal GST; dsDNA, one strand shown
# T5 sequence: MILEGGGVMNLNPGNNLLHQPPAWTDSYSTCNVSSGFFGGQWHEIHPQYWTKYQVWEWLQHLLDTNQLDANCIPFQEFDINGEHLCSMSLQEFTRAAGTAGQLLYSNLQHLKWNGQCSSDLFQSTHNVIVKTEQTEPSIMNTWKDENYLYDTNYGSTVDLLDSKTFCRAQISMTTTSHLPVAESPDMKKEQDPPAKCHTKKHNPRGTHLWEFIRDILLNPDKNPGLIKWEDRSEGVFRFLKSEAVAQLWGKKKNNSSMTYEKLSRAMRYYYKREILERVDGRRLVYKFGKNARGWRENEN
# Method in brief: as §1
# SPI1 = SPI1 (Homo sapiens, UniProt P17947 1-270); settings: protein: recombinant; tags: N-terminal GST; dsDNA, one strand shown
# Method in brief: as §1
# SPIB = SPIB (Homo sapiens, UniProt Q01892 1-262); settings: protein: recombinant; tags: N-terminal GST; dsDNA, one strand shown
# SPIB, sequence (Q01892 whole entry): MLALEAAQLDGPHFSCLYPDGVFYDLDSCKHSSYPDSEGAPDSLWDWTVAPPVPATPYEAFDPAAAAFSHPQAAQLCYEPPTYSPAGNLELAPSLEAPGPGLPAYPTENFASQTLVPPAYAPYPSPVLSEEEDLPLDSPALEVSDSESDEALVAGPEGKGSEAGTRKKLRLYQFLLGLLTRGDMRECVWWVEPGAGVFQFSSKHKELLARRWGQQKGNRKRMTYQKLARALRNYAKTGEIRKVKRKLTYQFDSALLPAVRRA
# Method in brief: as §1
# ELK3 = target: T6, ELK3 (Homo sapiens, UniProt P41970 1-407); settings: protein: recombinant; tags: N-terminal GST; dsDNA, one strand shown
# T6 sequence: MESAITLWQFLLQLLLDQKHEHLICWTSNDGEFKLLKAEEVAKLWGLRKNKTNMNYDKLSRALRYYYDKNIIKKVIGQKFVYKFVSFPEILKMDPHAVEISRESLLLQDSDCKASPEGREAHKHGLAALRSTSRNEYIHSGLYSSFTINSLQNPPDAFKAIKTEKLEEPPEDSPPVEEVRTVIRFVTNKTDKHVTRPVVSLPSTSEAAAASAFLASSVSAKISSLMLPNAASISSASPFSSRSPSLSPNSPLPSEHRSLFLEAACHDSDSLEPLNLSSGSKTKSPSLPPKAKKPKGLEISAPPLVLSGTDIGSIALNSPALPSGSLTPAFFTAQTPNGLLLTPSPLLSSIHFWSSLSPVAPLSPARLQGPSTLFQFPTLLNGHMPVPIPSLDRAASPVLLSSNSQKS
# Method in brief: as §1
# FEV = target: T7, FEV (Homo sapiens, UniProt Q99581 1-238); settings: protein: recombinant; tags: N-terminal GST; dsDNA, one strand shown
# T7 sequence: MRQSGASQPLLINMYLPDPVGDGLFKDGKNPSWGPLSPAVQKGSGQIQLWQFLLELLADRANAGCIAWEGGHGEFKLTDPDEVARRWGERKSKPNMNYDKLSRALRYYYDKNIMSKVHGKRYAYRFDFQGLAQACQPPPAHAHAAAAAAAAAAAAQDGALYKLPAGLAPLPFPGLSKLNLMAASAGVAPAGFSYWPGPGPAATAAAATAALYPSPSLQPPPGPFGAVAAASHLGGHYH
# Method in brief: as §1
# ETV5 = ETV5 (Homo sapiens, UniProt P41161 1-510); settings: protein: recombinant; tags: N-terminal GST; dsDNA, one strand shown
# ETV5, sequence (P41161 whole entry): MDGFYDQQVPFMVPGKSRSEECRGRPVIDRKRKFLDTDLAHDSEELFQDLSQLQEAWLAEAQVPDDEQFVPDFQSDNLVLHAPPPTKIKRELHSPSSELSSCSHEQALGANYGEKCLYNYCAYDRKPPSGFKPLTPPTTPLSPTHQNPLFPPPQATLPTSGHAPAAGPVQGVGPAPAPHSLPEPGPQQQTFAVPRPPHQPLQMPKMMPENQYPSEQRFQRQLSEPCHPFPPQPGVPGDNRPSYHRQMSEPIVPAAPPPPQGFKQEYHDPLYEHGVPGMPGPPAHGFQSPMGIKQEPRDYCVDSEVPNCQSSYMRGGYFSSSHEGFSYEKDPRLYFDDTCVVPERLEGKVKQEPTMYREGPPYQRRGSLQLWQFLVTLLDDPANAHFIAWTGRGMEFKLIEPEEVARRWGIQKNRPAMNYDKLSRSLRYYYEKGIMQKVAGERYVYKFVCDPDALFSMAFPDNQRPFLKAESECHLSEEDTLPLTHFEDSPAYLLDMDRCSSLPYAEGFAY
# Method in brief: as §1
# HSF1 = HSF1 (Homo sapiens, UniProt Q00613 1-529); settings: protein: recombinant; tags: N-terminal GST; chain copies: 3; dsDNA, one strand shown
# HSF1, sequence (Q00613 whole entry): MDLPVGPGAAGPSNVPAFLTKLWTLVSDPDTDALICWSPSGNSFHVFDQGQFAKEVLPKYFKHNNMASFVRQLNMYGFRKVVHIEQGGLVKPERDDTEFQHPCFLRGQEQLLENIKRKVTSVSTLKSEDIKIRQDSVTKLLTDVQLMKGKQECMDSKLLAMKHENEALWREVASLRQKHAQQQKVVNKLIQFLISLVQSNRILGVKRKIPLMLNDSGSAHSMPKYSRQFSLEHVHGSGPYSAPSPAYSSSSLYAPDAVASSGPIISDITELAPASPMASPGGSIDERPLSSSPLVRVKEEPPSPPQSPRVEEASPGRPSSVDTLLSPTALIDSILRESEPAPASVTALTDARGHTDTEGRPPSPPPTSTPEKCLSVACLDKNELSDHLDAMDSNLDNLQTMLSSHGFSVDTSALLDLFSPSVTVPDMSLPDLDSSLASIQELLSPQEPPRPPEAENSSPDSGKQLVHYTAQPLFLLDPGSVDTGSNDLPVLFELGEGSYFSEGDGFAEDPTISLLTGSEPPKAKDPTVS
# Method in brief: as §1
# SPIC = target: T8, SPIC (Homo sapiens, UniProt Q8N5J4 1-248); settings: protein: recombinant; tags: N-terminal GST; dsDNA, one strand shown
# T8 sequence: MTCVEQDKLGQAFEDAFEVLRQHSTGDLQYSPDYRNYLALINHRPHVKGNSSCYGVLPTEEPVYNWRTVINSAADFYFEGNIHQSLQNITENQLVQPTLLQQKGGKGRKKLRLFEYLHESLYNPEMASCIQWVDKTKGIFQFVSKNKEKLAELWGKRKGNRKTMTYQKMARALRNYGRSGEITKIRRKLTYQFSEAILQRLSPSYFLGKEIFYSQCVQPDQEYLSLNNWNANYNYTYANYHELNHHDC
# Method in brief: as §1
# ELF4 = ELF4 (Homo sapiens, UniProt Q99607 1-663); settings: protein: recombinant; tags: N-terminal GST; dsDNA, one strand shown
# ELF4, sequence (Q99607 whole entry): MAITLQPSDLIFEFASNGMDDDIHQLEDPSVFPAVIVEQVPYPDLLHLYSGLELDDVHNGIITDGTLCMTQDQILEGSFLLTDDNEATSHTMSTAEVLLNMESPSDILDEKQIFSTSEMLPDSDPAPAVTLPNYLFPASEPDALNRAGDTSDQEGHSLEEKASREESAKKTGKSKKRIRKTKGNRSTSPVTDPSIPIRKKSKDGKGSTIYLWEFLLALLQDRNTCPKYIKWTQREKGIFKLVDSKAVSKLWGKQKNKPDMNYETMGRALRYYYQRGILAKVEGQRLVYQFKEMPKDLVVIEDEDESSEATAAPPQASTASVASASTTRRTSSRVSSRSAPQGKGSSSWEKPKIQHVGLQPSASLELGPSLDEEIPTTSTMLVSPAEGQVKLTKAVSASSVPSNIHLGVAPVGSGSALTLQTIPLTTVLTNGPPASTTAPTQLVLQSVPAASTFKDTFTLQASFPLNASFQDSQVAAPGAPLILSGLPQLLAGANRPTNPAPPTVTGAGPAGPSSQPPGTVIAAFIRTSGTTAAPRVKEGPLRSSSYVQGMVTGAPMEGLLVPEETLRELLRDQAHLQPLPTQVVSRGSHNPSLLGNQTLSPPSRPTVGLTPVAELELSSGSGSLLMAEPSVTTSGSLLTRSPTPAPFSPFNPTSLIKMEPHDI
# Method in brief: as §1
# ELK4 = target: T9, ELK4 (Homo sapiens, UniProt P28324-2 1-405); settings: protein: recombinant; tags: N-terminal GST; dsDNA, one strand shown
# T9 sequence: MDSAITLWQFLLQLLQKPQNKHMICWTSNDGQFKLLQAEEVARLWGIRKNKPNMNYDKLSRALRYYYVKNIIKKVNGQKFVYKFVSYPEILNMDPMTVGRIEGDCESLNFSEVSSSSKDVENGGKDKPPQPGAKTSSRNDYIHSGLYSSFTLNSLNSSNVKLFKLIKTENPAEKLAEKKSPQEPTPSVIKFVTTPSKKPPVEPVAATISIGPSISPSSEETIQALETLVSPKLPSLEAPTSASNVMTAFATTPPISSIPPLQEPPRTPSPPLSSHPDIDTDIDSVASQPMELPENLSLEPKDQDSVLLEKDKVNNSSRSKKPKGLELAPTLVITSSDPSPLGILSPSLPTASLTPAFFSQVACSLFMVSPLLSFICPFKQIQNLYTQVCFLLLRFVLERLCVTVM
# Method in brief: as §1
# ETV2 = target: T10, ETV2 (Homo sapiens, UniProt O00321 1-342); settings: protein: recombinant; tags: N-terminal GST; dsDNA, one strand shown
# T10 sequence: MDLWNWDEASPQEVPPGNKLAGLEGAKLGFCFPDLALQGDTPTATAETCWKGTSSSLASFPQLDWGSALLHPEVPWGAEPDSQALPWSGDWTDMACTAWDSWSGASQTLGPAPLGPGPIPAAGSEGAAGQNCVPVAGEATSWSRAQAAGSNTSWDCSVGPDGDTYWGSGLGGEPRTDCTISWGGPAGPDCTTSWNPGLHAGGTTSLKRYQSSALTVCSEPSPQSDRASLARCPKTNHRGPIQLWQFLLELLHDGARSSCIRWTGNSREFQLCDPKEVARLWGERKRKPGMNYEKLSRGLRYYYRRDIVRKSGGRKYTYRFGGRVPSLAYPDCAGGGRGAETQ
# Method in brief: as §1
# ELF3 = target: T11, ELF3 (Homo sapiens, UniProt P78545 1-371); settings: protein: recombinant; tags: N-terminal GST; dsDNA, one strand shown
# T11 sequence: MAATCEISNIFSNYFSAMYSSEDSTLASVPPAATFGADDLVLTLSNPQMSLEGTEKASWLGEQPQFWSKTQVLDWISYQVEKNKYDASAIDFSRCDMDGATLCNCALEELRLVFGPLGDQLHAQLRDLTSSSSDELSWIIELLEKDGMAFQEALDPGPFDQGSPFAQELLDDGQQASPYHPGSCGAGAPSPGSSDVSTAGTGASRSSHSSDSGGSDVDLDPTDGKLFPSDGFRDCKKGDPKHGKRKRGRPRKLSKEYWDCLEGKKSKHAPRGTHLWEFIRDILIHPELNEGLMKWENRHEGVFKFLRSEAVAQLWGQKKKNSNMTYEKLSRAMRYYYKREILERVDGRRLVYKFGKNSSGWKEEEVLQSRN
# Method in brief: as §1
# CRX = CRX (Homo sapiens, UniProt O43186 1-299); settings: protein: recombinant; tags: N-terminal GST; dsDNA, one strand shown
# CRX, sequence (O43186 whole entry): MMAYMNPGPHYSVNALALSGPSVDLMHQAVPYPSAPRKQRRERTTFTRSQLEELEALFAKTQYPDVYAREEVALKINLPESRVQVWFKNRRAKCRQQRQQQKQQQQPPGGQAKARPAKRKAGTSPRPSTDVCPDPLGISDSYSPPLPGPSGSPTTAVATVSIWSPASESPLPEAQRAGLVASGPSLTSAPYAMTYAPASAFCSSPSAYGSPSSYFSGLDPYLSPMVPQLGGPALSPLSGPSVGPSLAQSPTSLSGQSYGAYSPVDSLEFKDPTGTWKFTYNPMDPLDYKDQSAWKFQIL
# Method in brief: as §1
# ETV1 = ETV1 (Homo sapiens, UniProt P50549 1-477); settings: protein: recombinant; tags: N-terminal GST; dsDNA, one strand shown
# ETV1, sequence (P50549 whole entry): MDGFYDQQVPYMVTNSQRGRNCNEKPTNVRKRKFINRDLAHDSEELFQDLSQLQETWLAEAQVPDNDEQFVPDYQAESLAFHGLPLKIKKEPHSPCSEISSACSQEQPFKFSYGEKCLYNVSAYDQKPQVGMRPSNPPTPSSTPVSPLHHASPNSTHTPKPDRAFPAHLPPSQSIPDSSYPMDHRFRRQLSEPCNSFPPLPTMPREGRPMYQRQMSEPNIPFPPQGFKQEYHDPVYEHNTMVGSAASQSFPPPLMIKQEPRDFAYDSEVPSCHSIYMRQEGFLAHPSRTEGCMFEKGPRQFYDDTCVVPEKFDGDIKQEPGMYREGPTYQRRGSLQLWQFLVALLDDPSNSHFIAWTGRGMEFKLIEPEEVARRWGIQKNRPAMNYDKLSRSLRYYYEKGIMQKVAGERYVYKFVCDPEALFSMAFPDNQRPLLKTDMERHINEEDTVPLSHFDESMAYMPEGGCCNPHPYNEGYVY
# Method in brief: as §1
sequence,measurement,setting,value
ACCTAC,binding signal,FLI1,"1.22 fold enrichment (6-mer frequency, TF over GST control)"
same,binding signal,ELK1,"1.2 fold enrichment (6-mer frequency, TF over GST control)"
same,binding signal,GABPA,"1.21 fold enrichment (6-mer frequency, TF over GST control)"
same,binding signal,ERG,"1.1 fold enrichment (6-mer frequency, TF over GST control)"
same,binding signal,ELF1,"1.27 fold enrichment (6-mer frequency, TF over GST control)"
same,binding signal,EHF,"1.21 fold enrichment (6-mer frequency, TF over GST control)"
same,binding signal,SPI1,"1.18 fold enrichment (6-mer frequency, TF over GST control)"
same,binding signal,SPIB,"1.23 fold enrichment (6-mer frequency, TF over GST control)"
same,binding signal,ELK3,"1.13 fold enrichment (6-mer frequency, TF over GST control)"
same,binding signal,FEV,"1.17 fold enrichment (6-mer frequency, TF over GST control)"
same,binding signal,ETV5,"1.13 fold enrichment (6-mer frequency, TF over GST control)"
same,binding signal,HSF1,"1.07 fold enrichment (6-mer frequency, TF over GST control)"
same,binding signal,SPIC,"1.13 fold enrichment (6-mer frequency, TF over GST control)"
same,binding signal,ELF4,"1.24 fold enrichment (6-mer frequency, TF over GST control)"
same,binding signal,ELK4,"1.22 fold enrichment (6-mer frequency, TF over GST control)"
same,binding signal,ETV2,"1.23 fold enrichment (6-mer frequency, TF over GST control)"
same,binding signal,ELF3,"1.29 fold enrichment (6-mer frequency, TF over GST control)"
same,binding signal,CRX,"1.02 fold enrichment (6-mer frequency, TF over GST control)"
same,binding signal,ETV1,"1.23 fold enrichment (6-mer frequency, TF over GST control)"
